Here are results for four compounds from PubChem BioAssay (NCI).

The structures appear in SMILES notation. The panel holds about 83,000 compounds, 20% with a hit somewhere; the sample as a whole holds those more often.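 48-hour exposure, single concentration, 96-well plates; percent growth endpoint where 0 means no net growth. Active: below 10.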 A number with no mark means an inactive call. Calls of active or inactive are those of the source.

The experiment deals with MDA-MB-468 breast. Kind of experiment: NCI-60 one-dose screen, 48 h (100 = growth as untreated, 0 = no growth, -100 = all killed). The following applies: 10 µM unless noted.
Consider `CSc1nc(Nc2ccc(S(=O)(=O)Nc3ccon3)cc2)c(C#N)c(-c2ccc(Cl)cc2)n1`, for which the growth is 93.1%. Turning to `CC(C)(c1ccc(OCC(O)CNCc2ccco2)cc1)c1ccc(OCC(O)CNCc2ccco2)cc1` (centres undefined), the growth was 98.1%. Take `CCOc1ccc(NC(=O)c2cc(OC)c(OC)c(OC)c2)cc1`: the growth is 8.51% (active). The value for `COc1cc(C(=O)n2nc(N3CCOCC3)c3cc(-n4cccc4)ccc32)cc(OC)c1OC` was 49.2%.
